The entries come from a sample that favours hits as a whole.
RBX1-CUL1 inh: human ROC1-CUL1 E3 ligase inhibition; P62877+Q13616; in vitro K48 di-Ub FRET, acceptor:donor ratio, 45 min; inhibition, % at 10 µM; 0.6% of 140,000 active; in the data active = inhibition above about 25%
Large screens that a line does not name were inactive.

CC(C)c1cccc(C(C)C)c1OCCCCCN1CCCC1	none
CC(C)CCSc1nc2sc3c(c2c(=O)n1-c1ccccc1)CCCC3	none
O=C(OCc1ccc(Br)cc1)c1ccco1	none
CCC(CC)C(=O)N1CCc2c(sc(S(=O)(=O)Nc3ccc4c(c3)CCC4)c2C(=O)OC)C1	none
O=C1NN(c2ccc(Br)cc2)C(=O)/C1=C\c1ccc(-c2ccccc2)o1	none
CCN(CC1CCN(C2CCN(C)CC2)CC1)C(=O)c1ccc(C=O)cc1	none
Cc1[nH]c(=O)[nH]c(=O)c1NC(=O)c1cccc2ccccc12	none
CC(=O)/C(C#N)=C/c1ccc(C#N)o1	none
CCN(CC)C(=O)c1c(NC(=O)c2ccco2)sc2c1CCC(C(C)(C)C)C2 (stereo not given)	none
O=C1OC(c2ccc3ccccc3c2)=N/C1=C/c1ccc(-c2cc(Cl)ccc2Cl)o1	none
c1ccc(CN2CCN(c3ncnc4sc5c(c34)CCC5)CC2)cc1	none
O=C1NC(=S)N(c2ccccc2)C(=O)/C1=C/c1cc(Br)ccc1O	none
COC(=O)c1ccc2c(c1)C1C=CCC1C(c1ccc([N+](=O)[O-])cc1)N2 (stereo not given)	none
COCCN1CC(CNC(=O)CCc2nnc(CCCCc3ccccc3)o2)CC1=O (stereo not given)	none
COc1ccccc1NC(=O)COc1cccc2ccccc12	none
Cc1cc(S(=O)(=O)NCC(C)C)c(C)cc1Cl	none
CCC(C)c1ccccc1NC(=O)c1ccco1 (stereo not given)	none
COc1cc(Cl)cc(/C=C2/C(=O)NN(c3ccc(F)c(Cl)c3)C2=O)c1O	RBX1-CUL1 inh 94.1
CCCc1[nH]nc2c1C(c1cncc(-c3ccc(F)cc3)c1)C(C#N)C(=N)O2 (stereo not given)	none
CCc1ccccc1NC(=O)CSc1nnc(COc2c(C)cccc2C)n1C	none
Cc1ccc(C(=O)N=C2CN=C3C=CC=CN3C2=O)cc1	none
Cc1ccc(C2=C/C(=C\c3c(Cl)cccc3Cl)C(=O)O2)cc1	none
CN(Cc1ccccc1)CC1(O)CCCN(Cc2ccc(F)cc2)C1=O (stereo not given)	none
Oc1ccc(NCc2ccccc2OCc2ccccc2Cl)cc1	none
O=C(NCc1ccco1)c1nn2c(C(F)(F)F)cc(-c3cc(Br)cs3)nc2c1Br	none
N#Cc1c(N)[n+]([O-])c2cc(NCCO)c(F)cc2[n+]1[O-]	RBX1-CUL1 inh 28
Nc1nc(N=Nc2ccc(O)c(C(=O)O)c2)[nH]c1N	none
O=C(OCC(F)(F)F)c1cccc(COc2cccc3ccccc23)c1	none
Cc1c(C(=O)O)c2c(n1Cc1ccccc1)C(=O)c1ccc(Br)cc1-2	none
COc1cc(/C=C2/SC(=S)N(CC(=O)O)C2=O)ccc1OC(=O)c1ccc(C)cc1	RBX1-CUL1 inh 93
CC12C3C4C(C5C1C3C5(Br)C41OCCO1)C21OCCO1 (stereo not given)	none
Cc1cccc(NC(=O)C2CCC2)c1	none
CCOC(=O)c1c(-c2ccc(F)cc2)csc1NC(=O)CSc1nc2scc(-c3ccc(C)cc3)c2c(=O)n1-c1ccccc1	none
CCOc1ccccc1CNc1ccc(O)cc1	RBX1-CUL1 inh 46
Cc1ccc(-c2cn3c(n2)sc2cc(C(=O)NCCCN4CCCCCC4)ccc23)cc1	RBX1-CUL1 inh 39
CCC(=O)NC(Nc1ccccn1)(C(F)(F)F)C(F)(F)F	none
C=CCC(=O)N1CCCCC1C(=O)Nc1ccc(-n2nc(C)cc2C)cc1 (stereo not given)	none
COc1cc(NS(=O)(=O)c2ccc(NC(=O)c3ccc(COc4ccc5c(c4)CCC5)o3)cc2)ncn1	none
Cc1ccc2c(c1)C(=O)C(C(c1ccccc1Cl)C1C(=O)Oc3ccc(C)cc3C1=O)C(=O)O2 (stereo not given)	RBX1-CUL1 inh 63
C=CCN1C(=O)NC(=O)/C(=C/c2ccccc2OCc2ccc(Cl)cc2Cl)C1=O	none
C=C(C)Cn1c(=O)c2c(nc3n2CCCN3c2cccc(C)c2)n(C)c1=O	none
NC(=O)C(Cc1ccc2c(c1)OCO2)=NC(=O)c1ccco1	none
Cc1cc(Cl)c2c(N)c(C)cc(C)c2n1	RBX1-CUL1 inh 91
Cc1cc(N2CCOCC2)c2c(N)c(Br)cc(C)c2n1	none
CN(CCc1ccccc1)C1(C(=O)NC2CCC(O)CC2)Cc2ccccc2C1 (stereo not given)	none
O=C1CC(c2ccccc2)CC2=Nc3ccccc3NC(c3cccc4ccccc34)C12 (stereo not given)	none
CCOC(=O)c1c2c(n(Cc3ccccc3)c1CNC(C)C)C(=O)C(=O)c1ccccc1-2	RBX1-CUL1 inh 103
Cc1ccc(-c2nnnn2-c2ccc(Br)cc2Br)cc1	none
C=CCN1C(=O)/C(=C/c2ccc(-c3ccc(C(=O)O)cc3)o2)SC1=S	none
Cc1cc(C)cc(-n2c(C)c(C)n3c4c(=O)n(C)c(=O)n(C)c4nc23)c1	none
COc1ccc(/C=C2/C(=O)NC(=S)N(c3ccccc3)C2=O)cc1C(=O)O	none
O=C1CSC2=NC3=C(CCC/C3=C\c3ccc(Br)cc3)C(c3ccc(Br)cc3)N12 (stereo not given)	none
Cc1ccc(N2NC(=O)/C(=C/c3ccc(-c4ccccc4F)o3)C2=O)cc1C	none
CC(=O)C1=NN(c2ccccc2)C(c2ccc3c(c2)OCO3)N1c1ccc(C)cc1 (stereo not given)	none
CC1(C)CC(=O)C2=C(C1)C(c1ccc(-c3cc([N+](=O)[O-])ccc3Cl)o1)Nc1ccc3ccccc3c12 (stereo not given)	none
COC(=O)C1CCN(Cc2nc(-c3ccc(C(F)(F)F)cc3)oc2C)CC1	none
CCc1ccc(CNn2cnnc2SCc2ccc(F)cc2)cc1	none
CCN(CC)c1ccc(C=C2C(=O)N(C)C(=S)N(C)C2=O)c(O)c1	none
CCOc1ccc2nc3cc(NC(=O)c4ccco4)ccc3c(N)c2c1	RBX1-CUL1 inh 97
Cc1ccc(N2C(=O)/C(=C/c3cccn3-c3ccc(N(C)C)cc3)C(=O)NC2=S)cc1C	RBX1-CUL1 inh 34.7
Cc1ccc(C(=O)O)cc1-c1ccc(/C=C2\SC(=O)N(Cc3ccc(F)cc3)C2=O)o1	none
Cc1ccc(N2C(=O)CSC23C(=O)Nc2ccc(C)cc23)cc1 (stereo not given)	RBX1-CUL1 inh 94
CCOC(=O)c1c(Cl)cc(C)nc1Cl	none
O=C1NN(c2ccc(F)c(Cl)c2)C(=O)/C1=C/c1ccc(-c2cccc(Cl)c2)o1	none
CC(=O)Oc1ccccc1C(=O)Oc1ccccc1	none
COc1ccc(Br)cc1CNc1ccc(O)cc1	RBX1-CUL1 inh 41
Cc1ccc(CN2C(=O)S/C(=C\c3ccc(-c4ccc(C(=O)O)c(Cl)c4)o3)C2=O)cc1	RBX1-CUL1 inh 69
O=C(CSc1nc2scc(-c3ccccc3)c2c(=O)n1-c1ccccc1)c1ccc2c(c1)OCO2	none
CN(C(=S)NC(=O)c1ccccc1Br)c1ccccc1	none
Cc1sc(=NC(=O)c2cccnc2)n(C)c1-c1ccccc1	none
CC1=C(C(=O)Nc2ccccc2C)C(c2cccs2)n2c(s/c(=C/c3ccc(-c4cccc(Cl)c4)o3)c2=O)=N1 (stereo not given)	none
C=CCN1C(=O)NC(=O)/C(=C/c2cc(I)cc(I)c2OC)C1=O	none
O=C1C(Cc2cc(Br)cc(Br)c2O)=NC(=S)N1c1ccc(Cl)cc1	RBX1-CUL1 inh 100
NS(=O)(=O)c1ccc(-c2ccc(/C=C3/C(=O)NN(c4cccc(F)c4)C3=O)o2)cc1	RBX1-CUL1 inh 43.6
COc1ccc(S(=O)(=O)NCC2CCCN(C3CCCCCC3)C2)cc1 (stereo not given)	none
Cc1ccc(C(=O)N2c3ccc(F)cc3CCC2C)cc1 (stereo not given)	none
CC(C)c1ccc(CCC(=O)N2CC(=O)Nc3ccccc32)cc1	none
O=C1C(=Nc2ccc(Cl)c(Cl)c2)CC(=NS(=O)(=O)c2ccc(Cl)cc2)c2ccccc21	none
O=[N+]([O-])c1ccc(O)c(C=Nc2cc(Cl)cc(Cl)c2)c1	none
Cc1ccc2c(c1)C(=O)/C(=C/c1cccs1)CO2	RBX1-CUL1 inh 73
Cc1ccc(NN2C(=O)c3cc([N+](=O)[O-])cc4cc([N+](=O)[O-])cc(c34)C2=O)cc1	none
CC1=NN(c2nc(-c3ccc(Br)cc3)cs2)C(=O)C1N=Nc1ccc(Oc2ccccc2)cc1 (stereo not given)	none
COc1ccccc1NC(=O)CSc1ncc2c(n1)-c1cc(Cl)ccc1N(C)S2(=O)=O	none
CCOC(=O)c1c2c(n(Cc3ccccc3)c1C)C(=O)c1ccc(Br)cc1-2	none

Screening results deposited in PubChem BioAssay by Pan Lab, Icahn School of Medicine at Mount Sinai.
